Compound activity deposited in PubChem by National Center for Advancing Translational Sciences (NCATS).
FLuc counter: qHTS profiling assay for firefly luciferase inhibitor/activator using purifed enzyme and Km concentrations of substrates (counterscreen for miR-21 project); hit rate 6.9% among 360,000; purified FLuc, Km substrates, luminescence inhibition; Potency, µM (doses to about 57.5 µM), inactives show at the top dose activity change, negative = inhibition, usual class: inhibitors; Luciferin 4-monooxygenase (Photinus pyralis), P08659;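 further: plate controls were vehicle for no effect and reference inhibitor for full effect; nearly all actives have a fitted effect of over 55% in size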
Target sequence (P08659 whole entry, looked up): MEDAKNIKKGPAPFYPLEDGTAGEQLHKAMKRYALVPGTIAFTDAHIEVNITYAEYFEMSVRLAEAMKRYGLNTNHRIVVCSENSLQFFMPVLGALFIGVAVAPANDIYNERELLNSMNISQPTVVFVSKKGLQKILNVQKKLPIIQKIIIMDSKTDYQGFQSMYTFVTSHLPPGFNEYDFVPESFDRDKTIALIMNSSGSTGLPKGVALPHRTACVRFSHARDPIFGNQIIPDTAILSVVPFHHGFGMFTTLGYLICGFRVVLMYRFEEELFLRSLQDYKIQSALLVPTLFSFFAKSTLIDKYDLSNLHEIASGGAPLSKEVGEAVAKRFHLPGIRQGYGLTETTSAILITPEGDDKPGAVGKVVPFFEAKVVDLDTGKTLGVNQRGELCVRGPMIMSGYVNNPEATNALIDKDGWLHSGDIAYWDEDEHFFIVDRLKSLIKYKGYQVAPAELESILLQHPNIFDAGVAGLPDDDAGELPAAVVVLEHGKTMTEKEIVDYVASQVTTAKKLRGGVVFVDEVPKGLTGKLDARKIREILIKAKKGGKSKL
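Purified P. pyralis luciferase, 10 nM final, with Km-level 10 uM D-luciferin and 10 uM ATP in 50 mM Tris acetate pH 7.5, 10 mM Mg acetate, 0.01% Tween-20, 0.05% BSA; 6-point qHTS titration about 60 µM downward; luminescence read.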
NPC1 promoter act: qHTS Assay for NPC1 Promoter Activators; hit rate 2.4% among 320,000; Huh7 NPC1 promoter luciferase reporter, 24 h; Potency, µM (doses to about 9.22 µM), inactives show top-dose activation, actives largely listed as activators; further: % of control where 0% means no effect; nearly all actives have a fitted effect of over 60% in size
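Readout is luciferase luminescence, reflecting NPC1 promoter activation in stably transfected Huh7 cells after 24 h compound exposure at 37 °C in reduced-serum medium with 10% FBS.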
Luc counter: Counterscreen for Luciferase (Kinase-Glo TM) Inhibition | Kinase-Glo luciferase, ATP luminescence, 8 min | Potency, µM (series often up to 38.3 µM), for the others: top-dose activity change, negative = inhibition, most hits filed as inhibitors | hit rate 0.28% among 200,000 | AID 1379, 2008; further: on the % scale 0 is the no-effect control and ±100 the full control effect; nearly all actives have a fitted effect of over 60% in size
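Light output from Kinase-Glo luciferase with luciferin and 10 uM ATP in 50 mM imidazole pH 7.2, KCl, MgCl2, Tween 20, BSA; compound pin-delivered, 8-min ambient incubation, then luminescence read.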
Rab9 prom act: qHTS Assay for Rab9 Promoter Activators | AID 485297, 2010 | Huh7 Rab9 promoter-luciferase reporter, luminescence, 24 h | hit rate 2.8% among 320,000 | Potency, µM (doses to about 9.22 µM), for inactives: top-dose activation, negative = inhibition, hits mostly activators; further: % of control where 0% means no effect; nearly all actives have a fitted effect of over 60% in size
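Quantitative HTS format; Huh7 Rab9-luciferase reporter cells (1500/well) receive compound 2 h post-plating, incubate 24 h at 37 °C, then get luciferase reagent for 10 min before luminescence reading.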
SMN2 splice enh: qHTS Assay for Enhancers of SMN2 Splice Variant Expression; Potency, µM (doses to about 46.1 µM), without a hit: at the highest dose activity change, positive = activation, actives largely listed as activators; hit rate 2.8% among 210,000; HEK293 SMN2-luciferase splicing reporter, luminescence, 30-36 h; AID 1458, 2008; further: % of control where 0% means no effect; nearly all actives have a fitted effect of over 55% in size
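HEK293 cells carry an SMN2 minigene-luciferase reporter in which exon 7 inclusion puts luciferase in frame. Cells were seeded at 2000 cells/well, attached for 10-12 hours, then exposed to compounds for 30-36 hours at 37C before ONE-Glo luminescence.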
ELG1 genotoxic: qHTS screen for small molecules that induce genotoxicity in human embryonic kidney (HEK293T) cells expressing luciferase-tagged ELG1; HEK293T ELG1-luciferase reporter, luminescence, 16 h; Potency, µM (highest dose often 46 µM), for inactives: at the highest dose activity change, positive = activation, hits mostly activators; hit rate 1.3% among 330,000; AID 504466, 2011; further: % of control where 0% means no effect; nearly all actives have a fitted effect of over 60% in size
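ELG1-luciferase HEK293T cells, 2,000/well; compound pinned in; 16 hr, 37 °C, 5% CO2; ONE-Glo, 30 min RT; luminescence on CCD imager.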
The depositor's hits bear a star; u = inconclusive; x = no result shown; [ ] = dose if it differs, or a comment. The list is not random: actives were taken first. Their share in the collection is about 7.3%. The call rests on the fitted dose curve; in most records, active means well fitted curve in the direction sought with a large enough effect; inconclusive means small, poorly fitted or top-dose-only effect, or another doubt; inactive means no such curve, though single readings can be large; an effect the other way counts as inactive or inconclusive. Potency means the concentration at half of the fitted maximal effect.

SMILES	FLuc counter	NPC1 promoter act	Luc counter	Rab9 prom act	SMN2 splice enh	ELG1 genotoxic
O=C(/C=C/c1ccccc1O)c1ccc(Cl)cc1	3.4µM*	-1%	x	25%	x	10%
O=C(CN1C(=O)C2CCCCN2c2ccc(C(=O)N3CCCC3)cc21)NCc1cccc(Cl)c1 (stereo not drawn)	-10%	x	x	x	x	x
CCC(=O)Nc1cccc(NC(=S)NC(=O)c2ccccc2)c1	15µM*	2.8µM*	0%	u	11µM*	16%
Nc1nc(-c2ccc(C(=O)O)cc2)cs1	-9%	-8%	-4%	-4%	5%	2%
Cc1cc(C(=O)Cn2nnc3ccccc3c2=O)c(C)n1-c1ccccc1F	0.34µM*	0.45µM*	-5%	0.4µM*	11µM*	u
Cc1cc(C(=O)Cn2nc(C(=O)O)c3ccccc3c2=O)c(C)n1-c1ccc(OC(F)F)cc1	-16%	0%	-1%	1%	-52%	-11%
C[n+]1ccc(/C=C/c2ccccc2O)c2ccccc21	-15%	-6%	9%	-6%	-38%	-12%
COc1cccc(/C=N/NC(=O)c2cccc3ccccc23)c1	-11%	10%	x	-2%	x	-6%
Cn1cccc1/C=C1\SC(=Nc2ccccc2)NC1=O	9.5µM*	-18%	x	22%	x	23µM*
Cc1nn(CC2CCCCC2)c(N)c1-c1ccccc1	17µM*	29%	-5%	u	-13%	u
Cn1cnnc1SCC(=O)Nc1ccc(OCc2ccccc2)cc1	15µM*	21%	-3%	u	u	16%
COc1ccc(C2C(C(=O)c3cccs3)=C(O)C(=O)N2Cc2cccnc2)cc1OC (stereo not drawn)	19µM*	u	-9%	u	x	u
CC1CN(C(=O)Nc2ccc(C(=O)NCc3cccc(F)c3)cc2)c2ccccc2S1 (stereo not drawn)	1%	x	x	x	0%	x
COc1ccc(C2=NN3C(=O)c4c(ccc(OC)c4OC)C3C2)cc1 (stereo not drawn)	17µM*	1%	1%	-1%	-17%	-1%
O=C(Nc1ccc(N2CCCC2=O)cc1)c1cccc(F)c1	5.4µM*	1.6µM*	7.9µM*	3.2µM*	7.1µM*	2.9µM*
COc1cc(OC)cc(-c2nc(-c3ccccc3OC)no2)c1	-15%	9%	-3%	21%	14%	8%
Cc1cc(NC(=O)c2cccc(Cl)c2)n[nH]1	19µM*	2.8µM*	x	2.5µM*	x	u
COc1ccc(Cl)cc1-n1nnc(-c2nc(-c3ccccc3)no2)c1C	15µM*	x	x	x	x	x
Cc1cc(F)ccc1NC(=O)c1csc2c1CCC(C)C2 (stereo not drawn)	u	x	x	x	6.3µM*	x
CCCCC(=O)Nc1cccc(C(=O)N/N=C/c2ccc(OC)cc2OC)c1	17µM*	-1%	-3%	1%	-18%	0%
COc1ccccc1/C=N/Nc1nccnc1Cl	12µM*	27%	u	u	-21%	18µM*
O=c1cnnc(N/N=C/c2ccccn2)[nH]1	0%	-14%	x	-19%	x	13%
O=C(Nc1ccc(S(=O)(=O)N2CCCC2)cc1)c1ccc(OCC2CCCO2)cc1 (stereo not drawn)	2%	-21%	-3%	-21%	-76%	-9%
O=C(N/C=C/c1ccccc1)c1ccccc1	2.1µM*	1.1µM*	x	1.3µM*	x	u
COc1cccc(/C=C/C(=O)Nc2cccc(C(C)=O)c2)c1OC	3µM*	3.2µM*	-12%	2.8µM*	18µM*	2%
SMILES	FLuc counter	NPC1 promoter act	Luc counter	Rab9 prom act	SMN2 splice enh	ELG1 genotoxic
O=C(NCc1ccco1)c1cc(-c2ccccc2)nc2ccccc12	u	-2%	-6%	-2%	u	-5%
Cc1ccc(/C=C/c2nc3ccccc3n2S(=O)(=O)c2ccc(Br)cc2)cc1	0.76µM*	x	x	x	x	x
COc1ccc2nc(N3C(=O)/C(=C/c4ccccc4)NC3=S)sc2c1	11µM*	1%	-2%	-2%	-19%	-4%
Cc1ccccc1-c1nc2sc(C)c(C)c2c(=O)o1	7.6µM*	-2%	x	-1%	x	3%
COc1ccc(NC(=O)c2c(-c3ccc(C)cc3)nnc3ccccc23)cc1OC	-9%	x	x	x	x	x
Nc1nn(-c2cccc(F)n2)cc1-c1ccccc1	3µM*	2µM*	-18%	0.63µM*	14µM*	2.9µM*
CC(=O)Nc1ccc(-c2csc(N3CCC(C(N)=O)CC3)n2)cc1	-11%	x	x	x	x	x
O=c1cc(CSc2n[nH]c(-c3ccccc3)n2)[nH]c2ccccc12	-16%	x	x	x	x	x
c1ccc(CSc2nnc(-c3ccncc3)o2)cc1	u	u	3%	u	28%	0%
Cc1ccc(-n2nc(C)c3c(C)c(CCC(=O)NCc4ccccc4Cl)c(C)nc32)cc1	-2%	x	x	x	6%	x
CCOc1ccc(N2C(=O)/C(=C/c3ccccc3)N=C2SC)cc1	-9%	3.5µM*	0%	u	-11%	u
COc1cccc(NC(=O)COC(=O)c2ccccc2F)c1	12µM*	-1%	0%	1%	10%	-1%
CCOc1ccc(NC(=O)c2cnn(-c3ccc(C)c(C)c3)c2C2CCN(C(=O)OC(C)(C)C)CC2)cc1	2%	x	x	x	-3%	x
CCC(Nc1ccc(-c2nc(-c3cccnc3)no2)cc1[N+](=O)[O-])c1ccccc1 (stereo not drawn)	8%	x	x	x	x	x
O=c1c2ccccc2nc(COc2ccccc2)n1/N=C/c1c[nH]c2ccccc12	-4%	-1%	1%	1%	0%	0%
COc1ccccc1NC(=O)COc1ccccc1	u	14%	0%	-4%	-5%	u
CCC(=O)Nc1sc2c(c1C#N)CCCCC2	-2%[2.3 µM]	28%	2%	u	u	12%
CC1CN/C(=C\C(=O)c2ccccc2)C(=O)N1 (stereo not drawn)	12µM*	2.8µM*	-6%	4µM*	10µM*	u
CC(C)c1ccc(NC(=O)c2cnc3sc(N4CCOCC4)nn3c2=O)cc1	1.9µM*	x	x	x	x	x
Clc1ccc(OCc2nc3ccccc3[nH]2)cc1	3.4µM*	2µM*	-13%	1.1µM*	11µM*	u
O=S(=O)(NCC(c1ccco1)S(=O)(=O)c1ccccc1)c1cc(F)ccc1F (stereo not drawn)	1%	x	x	x	x	x
O=c1nc(Nc2ccc(OCc3ccccc3)cc2)sc2ncccc12	-2%	-2%	-2%	13%	3.5µM*	-3%
CC(=O)Nc1ccc(S(=O)(=O)Nc2cccc(-c3csc(C)n3)c2)cc1	-8%	-6%	0%	-10%	x	-5%
O=C(Nc1ccc(Nc2ccccc2)cc1)c1cccc(F)c1	13µM*	u	x	4.5µM*	x	u
CC1=C(c2ccc(Cl)cc2)S(=O)(=O)N=C1N1CCN(c2cccc(C)c2)C(C)C1 (stereo not drawn)	-14%	x	x	x	x	x
